# Experimental data published in PubChem BioAssay (NCI).
# This is part of a sample that, as a whole, favours compounds with a hit. Of some 83,000 tested, about 20% had one in any assay.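 Values shown are percent growth following 48 h exposure of cells in 96-well plates to a single concentration of compound; below 10 was considered active.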 Values without a mark were called inactive. Calls of active or inactive are those of the source.
# Columns and labels:
# Assay in all cases: NCI-60 one-dose screen, 48 h (100 = growth as untreated, 0 = no growth, -100 = all killed)
# Settings in all cases: 10 µM unless noted
# NCI-H23 lung = test system: NCI-H23 lung
# NCI-H226 lung = test system: NCI-H226 lung
# HOP-62 NSCLC = test system: HOP-62 NSCLC
# NCI-H460 lung = test system: NCI-H460 lung
# HOP-92 NSCLC = test system: HOP-92 NSCLC
# NCI-H522 lung = test system: NCI-H522 lung
# A549/ATCC NSCLC = test system: A549/ATCC NSCLC
# 786-0 renal = test system: 786-0 renal
# COLO 205 colon = test system: COLO 205 colon
# DU-145 prostate = test system: DU-145 prostate
# K-562 leukemia = test system: K-562 leukemia
# MALME-3M melanoma = test system: MALME-3M melanoma
# MDA-MB-231 breast = test system: MDA-MB-231 breast
# SF-268 CNS = test system: SF-268 CNS
# SF-295 CNS = test system: SF-295 CNS
# SF-539 CNS = test system: SF-539 CNS
# UACC-257 melanoma = test system: UACC-257 melanoma
# M14 melanoma = test system: M14 melanoma
Structure (SMILES),growth (NCI-H23 lung),growth (NCI-H226 lung),growth (HOP-62 NSCLC),growth (NCI-H460 lung),growth (HOP-92 NSCLC),growth (NCI-H522 lung),growth (A549/ATCC NSCLC),growth (786-0 renal),growth (COLO 205 colon),growth (DU-145 prostate),growth (K-562 leukemia),growth (MALME-3M melanoma),growth (MDA-MB-231 breast),growth (SF-268 CNS),growth (SF-295 CNS),growth (SF-539 CNS),growth (UACC-257 melanoma),growth (M14 melanoma)
CCNC(=O)c1[nH]cc(-c2ccc(OC)cc2)c1-c1cc(OC)c(OC)c(OC)c1,60.3%,83%,45%,13.7%,8.85% (active),17.6%,51.1%,47.5%,32.5%,69.3%,12.1%,35.4%,74.5%,58.8%,30.3%,29.1%,81.3%,51.4%
Cc1ccccc1C(c1ccccc1)c1ccccc1C,94.4%,22.1%,69.5%,101%,79.7%,77.1%,73.6%,98.8%,105%,117%,105%,109%,104%,99.7%,97.7%,106%,71.3%,80.3%
Cc1ccc(C2CC(c3cccc(Nc4ccncc4)c3)=NN2c2ccc(Cl)cc2)cc1 (configuration not stated),-83.2% (active),-38.8% (active),-65.9% (active),-76.1% (active),-90.3% (active),-71.2% (active),-34.5% (active),-88.4% (active),-66.3% (active),-93.3% (active),-18.8% (active),-86% (active),-86% (active),-72% (active),-85.6% (active),-96.2% (active),-35.1% (active),-57.3% (active)
Clc1cc(Cl)cc(N2N=C(c3cccc(Nc4ccncc4)c3)CC2c2ccc(Br)cc2)c1 (configuration not stated),64.4%,85.7%,33.7%,-81.8% (active),65.8%,69.7%,19.1%,105%,-40.5% (active),35.2%,1.66% (active),23.7%,57.1%,77.1%,36.9%,76.6%,79.4%,108%
